From PubChem BioAssay
Compounds with a hit are over-represented: about 19% of the library has one in this group of screens.
DT40 TDP1 no CPT: qHTS for Inhibitors of human tyrosyl-DNA phosphodiesterase 1 (TDP1): qHTS in cells in absence of CPT. DT40 Tdp1-/- hTDP1 cells, no CPT, ATP luminescence, 48 h. actives 15% (n = 420,000). Potency, µM (doses to about 46.2 µM), hits mostly inhibitors; note: nearly all actives have a fitted effect of over 55% in size
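Luminescent ATP content (CellTiter-Glo) served as the growth readout. Knockout chicken DT40 cells expressing human TDP1 were exposed to compounds without camptothecin for a minimum 48 hr at 37 °C.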
DT40 TDP1 CPT: qHTS for Inhibitors of human tyrosyl-DNA phosphodiesterase 1 (TDP1): qHTS in cells in presence of CPT; chicken DT40 Tdp1-/-;hTDP1 cells + 20 nM CPT, ATP luminescence, 48 h; Potency, µM (series often up to 46.2 µM), most hits filed as inhibitors; actives 12% (n = 420,000); AID 686979, 2013; note: nearly all actives have a fitted effect of over 55% in size
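Chicken DT40 Tdp1-/- cells stably complemented with human TDP1 were seeded at 400 cells/well in medium containing 20 nM camptothecin, exposed to pin-transferred compounds, and grown at 37 °C for at least 48 hr. Viability was read as ATP luminescence.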
HT1080-NT tox: qHTS for induction of synthetic lethality in tumor cells producing 2HG: qHTS for the HT-1080-NT fibrosarcoma cell line | HT-1080-NT fibrosarcoma viability, CellTiter-Glo ATP luminescence, 48 h | Potency, µM (highest dose often 46.1 µM), hits mostly cytotoxic | actives 1.6% (n = 360,000) | AID 686970, 2013;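 note: NT is the 2HG producing partner of a matched IDH1 knockdown line; nearly all actives have a fitted effect of over 55% in size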
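A 48-hour cytotoxicity screen used HT-1080-NT cells plated 2 hours before compound delivery. ATP-based CellTiter-Glo luminescence measured viability, normalized to DMSO and no-cell controls.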
KB-V1 MDR tox: qHTS assay for MDR1-selective chemotherapeutics: Primary screen using the drug-selected MDR subline cells KB-V1 | KB-V1 MDR cells viability, CellTiter-Glo, 72 h | Potency, µM (highest dose often 46.1 µM), hits mostly cytotoxic | actives 3.4% (n = 400,000); note: nearly all actives have a fitted effect of over 60% in size
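Compound-treated KB-V1 multidrug-resistant cells, 72 h, 37 degrees C; viability by CellTiter-Glo. Fitted qHTS curves give the values.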
KB-3-1 cytotox: qHTS assay for MDR1-selective chemotherapeutics: Primary screen using the parental adenocarcinoma cell KB-3-1 | KB-3-1 viability, CellTiter-Glo ATP luminescence, 72 h | Potency, µM (top dose mostly 46.1 µM), actives largely listed as cytotoxic | actives 1.4% (n = 400,000); note: nearly all actives have a fitted effect of over 60% in size
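Using CellTiter-Glo luminescence, growth of non-resistant KB-3-1 adenocarcinoma cells is assessed 72 h after pin-tool compound addition at 37 °C. Normalized responses across the concentration series yield fitted curves.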
HT1080 IDH1KD tx: qHTS for induction of synthetic lethality in tumor cells producing 2HG: qHTS for the HT-1080-IDH1KD cell line; AID 686971, 2013; Potency, µM (doses to about 46.1 µM), actives largely listed as cytotoxic; HT-1080 IDH1 knockdown viability, ATP luminescence, 48 h; actives 2% (n = 360,000)
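Luminescent ATP read-out (CellTiter-Glo, 10 min at room temperature) after 48 h compound exposure at 37 °C gave viability of IDH1-knockdown HT-1080 cells. Activity was normalised to DMSO and cell-free wells, then fitted as concentration-response curves.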
Numbers stand for hits. Calls come from the whole dose curve; as a rule, active = well fitted curve in the direction sought with a large enough effect; inconclusive = small, poorly fitted or top-dose-only effect, or another doubt; inactive = no such curve, though single readings can be large; an effect the other way counts as inactive or inconclusive.

Results for CC(C)Oc1ccc(Cn2c(=O)sc3ccccc32)cc1 ?
DT40 TDP1 no CPT: inactive; DT40 TDP1 CPT: inactive; HT1080-NT tox: inactive; KB-V1 MDR tox: inactive; KB-3-1 cytotox: inactive; HT1080 IDH1KD tx: inactive

What do the screens show for `CCOC(=O)c1cccc(NC(=O)c2ccc3snnc3c2)c1`?
DT40 TDP1 no CPT: 18µM; DT40 TDP1 CPT: inconclusive; KB-V1 MDR tox: inconclusive; KB-3-1 cytotox: inactive

Results for CCCCNCc1nc2ccccc2c(=O)[nH]1 ?
DT40 TDP1 no CPT: inactive; DT40 TDP1 CPT: inactive; HT1080-NT tox: inactive; KB-V1 MDR tox: inactive; KB-3-1 cytotox: inactive; HT1080 IDH1KD tx: inactive

Results for Cn1c(=O)oc2cc(S(=O)(=O)Nc3cccc(F)c3)ccc21 ?
DT40 TDP1 no CPT: inactive; DT40 TDP1 CPT: inactive; HT1080-NT tox: inactive; KB-V1 MDR tox: inactive; KB-3-1 cytotox: inactive; HT1080 IDH1KD tx: inactive

What do the screens show for `O=C(Oc1ccccc1)N1CCC2(CCCN(c3ccccn3)C2)CC1`?
DT40 TDP1 no CPT: inconclusive; DT40 TDP1 CPT: inactive

How did COc1ccccc1NC(=O)C(=O)NCC(c1cccnc1)N1CCc2ccccc2C1 (stereo not given) do in these assays?
DT40 TDP1 no CPT: inconclusive; DT40 TDP1 CPT: inconclusive; KB-V1 MDR tox: inactive; KB-3-1 cytotox: inconclusive

Results for CCOC(=O)C(CC)(CC)C(=O)/C=C/c1ccc(Br)cc1 ?
DT40 TDP1 no CPT: 16.4µM; DT40 TDP1 CPT: inconclusive; HT1080-NT tox: inconclusive; KB-V1 MDR tox: 18.4µM; KB-3-1 cytotox: 20.6µM; HT1080 IDH1KD tx: inconclusive

Results for CCOc1ccccc1NC(=O)c1cc(SC)ccc1Cl ?
DT40 TDP1 no CPT: 18µM; DT40 TDP1 CPT: inconclusive; HT1080-NT tox: inactive; KB-V1 MDR tox: inconclusive; KB-3-1 cytotox: inactive; HT1080 IDH1KD tx: inactive

Results for COC(=O)C1=C(C)N(CCCC(=O)O)C(=O)NC1c1cccc(Cl)c1Cl (stereo not given) ?
DT40 TDP1 no CPT: inactive; DT40 TDP1 CPT: inactive; HT1080-NT tox: inactive; KB-V1 MDR tox: inactive; KB-3-1 cytotox: inconclusive; HT1080 IDH1KD tx: inactive

How did CC(=O)Nc1ccc(-c2ccnc3c2CC(C)(C(=O)NCCN(C)C)O3)cc1 (stereo not given) do in these assays?
DT40 TDP1 no CPT: inconclusive; DT40 TDP1 CPT: inactive; HT1080-NT tox: inactive; KB-V1 MDR tox: inactive; KB-3-1 cytotox: inactive; HT1080 IDH1KD tx: inactive

Results for O=C(CCCCn1c(=O)c2ccccc2n(Cc2cccc(F)c2)c1=O)NCc1ccc2c(c1)OCO2 ?
DT40 TDP1 no CPT: 23µM; DT40 TDP1 CPT: inconclusive; KB-V1 MDR tox: inconclusive; KB-3-1 cytotox: inconclusive

How did Cc1ccc(CNc2nc(NCc3ccccc3)nc3ccsc23)c(C)c1 do in these assays?
DT40 TDP1 no CPT: inconclusive; DT40 TDP1 CPT: 9.2µM; HT1080-NT tox: 25.9µM; KB-V1 MDR tox: inconclusive; KB-3-1 cytotox: inconclusive; HT1080 IDH1KD tx: inconclusive

Results for CCOc1ccc(/C=C/c2nc3ccccc3n2S(=O)(=O)c2cccc(Cl)c2)cc1 ?
DT40 TDP1 no CPT: 6.5µM; DT40 TDP1 CPT: 7.3µM

Results for Cc1cnccc1CN(C)Cc1nc(Cc2ccccc2Cl)no1 ?
DT40 TDP1 no CPT: 15µM; DT40 TDP1 CPT: 18µM; HT1080-NT tox: inconclusive; KB-V1 MDR tox: 9.2µM; KB-3-1 cytotox: 21µM; HT1080 IDH1KD tx: inactive
